Experimental data from PubChem BioAssay (NCI).
About 83,000 compounds went through this panel and 20% of them were active in at least one assay; those are over-represented in the sample as a whole.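 How to read the values: 0–100, growth inhibition (40 = 60% inhibited); 0, no net growth; -100 to 0, cell death (-40 = 40% of starting cells died; -100 = all dead).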 Calls of active or inactive are those of the source. How the source made its calls: active means growth percent below 10; inactive means the rest.

How the values were obtained:
Experiment in all cases: NCI-60 one-dose screen, 48 h (100 = growth as untreated, 0 = no growth, -100 = all killed)
Details in all cases: 10 µM unless noted
HCT-15 colon = tested on: HCT-15 colon
HT29 colon = tested on: HT29 colon
SNB-75 CNS = tested on: SNB-75 CNS
SNB-19 CNS = tested on: SNB-19 CNS
U251 CNS = tested on: U251 CNS
PC-3 prostate = tested on: PC-3 prostate
LOX IMVI melanoma = tested on: LOX IMVI melanoma
SK-MEL-2 melanoma = tested on: SK-MEL-2 melanoma
EKVX NSCLC = tested on: EKVX NSCLC
UO-31 renal = tested on: UO-31 renal
TK-10 renal = tested on: TK-10 renal
ACHN renal = tested on: ACHN renal
CAKI-1 renal = tested on: CAKI-1 renal
A498 renal = tested on: A498 renal
CCRF-CEM leukemia = tested on: CCRF-CEM leukemia
MOLT-4 leukemia = tested on: MOLT-4 leukemia

Measured: growth

NC(=NCCCC1(c2ccccc2)CCCC1)Nc1ccc(Cl)cc1
active: HT29 colon -15.4% | U251 CNS -26.6% | LOX IMVI melanoma -50% | CCRF-CEM leukemia 4.14% | MOLT-4 leukemia -0.285%
inactive: HCT-15 colon 28.9% | SNB-75 CNS 41.1% | SNB-19 CNS 55.9% | PC-3 prostate 43.3% | SK-MEL-2 melanoma 35.3% | EKVX NSCLC 78.4% | UO-31 renal 58.5% | TK-10 renal 71.1% | ACHN renal 34.7% | CAKI-1 renal 64.9% | A498 renal 83.1%

C=C1C(=O)O[C@H]2[C@H]1CC/C(COC(=O)NCCc1ccc(OC)c(OC)c1)=C\CC[C@@]1(C)O[C@@H]21
inactive: HCT-15 colon 61.7% | HT29 colon 32.8% | SNB-75 CNS 61.2% | SNB-19 CNS 90.1% | U251 CNS 76.8% | PC-3 prostate 78.8% | LOX IMVI melanoma 75% | SK-MEL-2 melanoma 83% | EKVX NSCLC 71.5% | UO-31 renal 43% | TK-10 renal 36% | CAKI-1 renal 45.2% | A498 renal 81.3% | MOLT-4 leukemia 43.6%
active: ACHN renal 8.5% | CCRF-CEM leukemia -8.78%

COc1ccc(CN2c3ccccc3Oc3ccccc32)cc1F
inactive: HCT-15 colon 47.4% | HT29 colon 11.2% | SNB-75 CNS 47.9% | SNB-19 CNS 67.8% | U251 CNS 39.5% | PC-3 prostate 64.8% | LOX IMVI melanoma 59% | SK-MEL-2 melanoma 10% | EKVX NSCLC 60.7% | UO-31 renal 53.3% | TK-10 renal 74.2% | ACHN renal 81% | CAKI-1 renal 59.3% | A498 renal 54.3% | CCRF-CEM leukemia 66.7% | MOLT-4 leukemia 42%

CC/C=C\C[C@H]1C/C=C2/C(=O)C=C[C@H]2C/C=C\CCCC(=O)O1
inactive: HCT-15 colon 29.8% | SNB-75 CNS 38.6% | SNB-19 CNS 40.3% | U251 CNS 10.4% | PC-3 prostate 36% | SK-MEL-2 melanoma 21.4% | EKVX NSCLC 45% | UO-31 renal 55.5% | TK-10 renal 29.6% | CAKI-1 renal 25.2% | A498 renal 79.5% | MOLT-4 leukemia 14.3%
active: HT29 colon 6.12% | LOX IMVI melanoma 6.07% | ACHN renal -67.7% | CCRF-CEM leukemia -6.1%

COc1cc2c(cc1O)CC[C@@H]1[C@@H]2CC[C@]2(C)[C@@H](NCCN(C)C)CC[C@@H]12
active: HCT-15 colon -83.1% | HT29 colon -91.9% | SNB-75 CNS -96.6% | SNB-19 CNS -79.6% | U251 CNS -92.3% | PC-3 prostate -91.2% | LOX IMVI melanoma -84.2% | SK-MEL-2 melanoma -95.7% | EKVX NSCLC -82.8% | UO-31 renal -84.1% | TK-10 renal -95.8% | ACHN renal -92.8% | CAKI-1 renal -95.9% | A498 renal -79.3% | CCRF-CEM leukemia -71.8% | MOLT-4 leukemia -71.8%

CC(=O)c1cc(C(=O)c2ccc3c(c2)Sc2ccccc2N3)n2ccccc12
inactive: HCT-15 colon 17.9% | SNB-75 CNS 13.1% | SNB-19 CNS 30.9% | PC-3 prostate 22.2% | LOX IMVI melanoma 20.8% | SK-MEL-2 melanoma 20.3% | TK-10 renal 59.2% | ACHN renal 26.2% | CAKI-1 renal 24.1% | MOLT-4 leukemia 13.9%
active: HT29 colon -13.1% | U251 CNS 9.6% | A498 renal -11.9% | CCRF-CEM leukemia 5.4%

COc1ccc2c(c1)C(=O)/C(=C/c1ccccn1)CC2
active: CCRF-CEM leukemia -6.73%
inactive: HCT-15 colon 68.5% | HT29 colon 43.3% | SNB-75 CNS 75.8% | SNB-19 CNS 76.1% | U251 CNS 69.3% | PC-3 prostate 87.6% | LOX IMVI melanoma 44.5% | SK-MEL-2 melanoma 81.3% | UO-31 renal 90% | TK-10 renal 55.7% | ACHN renal 54.1% | CAKI-1 renal 74.4% | A498 renal 120% | MOLT-4 leukemia 21.5%

NC(=NC1C2CC3CC(C2)CC1C3)Nc1ccc(I)cc1 (centres undefined)
inactive: HCT-15 colon 43.9% | SNB-75 CNS 57.1% | SNB-19 CNS 27.5% | U251 CNS 50.4% | PC-3 prostate 36.9% | LOX IMVI melanoma 61.9% | SK-MEL-2 melanoma 50.3% | EKVX NSCLC 32.2% | UO-31 renal 18.6% | TK-10 renal 43.5% | CAKI-1 renal 18%
active: HT29 colon 9.6% | ACHN renal 7.41% | A498 renal -12.5% | CCRF-CEM leukemia 8.16% | MOLT-4 leukemia 5.63%

CC/C=C\C/C=C\C[C@H]1C/C=C2/C(=O)C=C[C@@H]2C/C=C\CCC(=O)O1
active: HCT-15 colon 0.621% | HT29 colon -40.5% | U251 CNS -23.2% | PC-3 prostate 2.76% | LOX IMVI melanoma -59.7% | SK-MEL-2 melanoma -56.9% | UO-31 renal -49.7% | TK-10 renal 7.69% | CCRF-CEM leukemia -5.47% | MOLT-4 leukemia 2.83%
inactive: SNB-75 CNS 64% | SNB-19 CNS 28% | EKVX NSCLC 31.4% | CAKI-1 renal 14.5% | A498 renal 20.7%

NC(=NCCCOc1ccc(Cl)cc1)Nc1ccc(Cl)cc1
inactive: HCT-15 colon 56% | SNB-75 CNS 44.8% | SNB-19 CNS 19.3% | U251 CNS 41.2% | PC-3 prostate 26.7% | LOX IMVI melanoma 40.3% | SK-MEL-2 melanoma 24.1% | EKVX NSCLC 44.4% | UO-31 renal 37% | TK-10 renal 45.8% | CAKI-1 renal 19.3%
active: HT29 colon 1.24% | ACHN renal 2.74% | A498 renal -12% | CCRF-CEM leukemia 6.02% | MOLT-4 leukemia 4.83%

CC(=O)O[C@H]1C(=O)[C@@]2(C)[C@H]([C@H](OC(=O)c3ccccc3)[C@]3(O)C[C@H](OC(=O)[C@H](OC(=O)CCC(=O)OC4CCC(S/N=C(N)/N=C(\N)N(C)C)CC4)[C@@H](NC(=O)c4ccccc4)c4ccccc4)C(C)=C1C3(C)C)[C@]1(OC(C)=O)CO[C@@H]1C[C@@H]2O (some centres undefined)
inactive: HCT-15 colon 25.3% | SNB-19 CNS 29.8% | U251 CNS 17.1% | PC-3 prostate 28.4% | LOX IMVI melanoma 42.9% | SK-MEL-2 melanoma 12.8% | EKVX NSCLC 37.3% | UO-31 renal 47.3% | TK-10 renal 48.9% | ACHN renal 39.7% | A498 renal 26.7% | CCRF-CEM leukemia 17.5% | MOLT-4 leukemia 22.5%
active: HT29 colon 5% | SNB-75 CNS -22.3%

COc1ccc(CN2c3ccccc3Oc3ccccc32)cc1O
active: SK-MEL-2 melanoma -6.69%
inactive: HCT-15 colon 28.1% | HT29 colon 72.7% | SNB-75 CNS 27.4% | SNB-19 CNS 34.9% | U251 CNS 24% | PC-3 prostate 31.4% | LOX IMVI melanoma 39.5% | EKVX NSCLC 35% | UO-31 renal 32.5% | TK-10 renal 64.4% | ACHN renal 36.1% | A498 renal 106% | CCRF-CEM leukemia 12.5% | MOLT-4 leukemia 24.9%

Cc1nc(Nc2ccc(F)c(Cl)c2)sc1C(=O)O
active: HT29 colon 3.5% | SNB-75 CNS -13.4% | U251 CNS 8.16% | PC-3 prostate 7.92% | LOX IMVI melanoma 2.1% | EKVX NSCLC 8.63% | UO-31 renal -8.39% | CAKI-1 renal 8.86% | A498 renal -26.2% | CCRF-CEM leukemia 9.7% | MOLT-4 leukemia 6.93%
inactive: HCT-15 colon 11.3% | SNB-19 CNS 26.2% | SK-MEL-2 melanoma 10.7% | TK-10 renal 21% | ACHN renal 11.2%

O=C1c2c(O)cc(O)cc2-c2c(-c3ccc(O)cc3)oc3cc(O)cc1c23
inactive: HCT-15 colon 57.5% | HT29 colon 88.8% | SNB-75 CNS 26.4% | SNB-19 CNS 44.8% | U251 CNS 25.5% | PC-3 prostate 50.5% | LOX IMVI melanoma 17.9% | SK-MEL-2 melanoma 72.3% | EKVX NSCLC 62.2% | UO-31 renal 12.7% | TK-10 renal 63.4% | CAKI-1 renal 33% | A498 renal 62.5%
active: ACHN renal 9.27% | CCRF-CEM leukemia 6.03% | MOLT-4 leukemia 1.37%

CCOc1ccc(C(C)=O)cc1NC(=O)c1cccc(-c2nnn(CC)n2)c1
inactive: HCT-15 colon 46.8% | SNB-19 CNS 36.5% | U251 CNS 22.1% | PC-3 prostate 27.3% | LOX IMVI melanoma 49.2% | EKVX NSCLC 54.5% | UO-31 renal 38.4% | TK-10 renal 64.4% | CCRF-CEM leukemia 11.9% | MOLT-4 leukemia 27.8%
active: HT29 colon 7.72% | SNB-75 CNS 6.99% | SK-MEL-2 melanoma -5.73% | A498 renal -6.01%

CCCCC[C@H]1C/C=C2/C(=O)C=C[C@@H]2C/C=C\CCCC(=O)O1
active: HCT-15 colon -18.8% | HT29 colon -69.1% | SNB-75 CNS -33.6% | SNB-19 CNS 1.16% | U251 CNS -78.2% | PC-3 prostate -38.4% | LOX IMVI melanoma -79.1% | SK-MEL-2 melanoma -75.9% | EKVX NSCLC -18% | UO-31 renal -96.5% | TK-10 renal -59.4% | CAKI-1 renal 8.56% | A498 renal -61.1% | CCRF-CEM leukemia -0.835% | MOLT-4 leukemia -3.81%

CCC#CC[C@H](O)C/C=C1/C(=O)C=C[C@@H]1C/C=C\CCCC(=O)OC
active: HCT-15 colon 3.26% | HT29 colon -80.2% | U251 CNS 0.174% | PC-3 prostate 1.55% | LOX IMVI melanoma -72.2% | SK-MEL-2 melanoma -35.8% | UO-31 renal -65.4% | TK-10 renal 2.33% | ACHN renal -82.8% | CAKI-1 renal -18.3% | CCRF-CEM leukemia -8.8% | MOLT-4 leukemia 1.17%
inactive: SNB-75 CNS 43.5% | SNB-19 CNS 23.8% | EKVX NSCLC 23.7% | A498 renal 95.7%

COc1ccc(-c2nc(SCC(=O)Nc3ccc(C(=O)/C=C/c4ccc(Cl)cc4)cc3)[nH]c(=O)c2C#N)cc1
active: U251 CNS -15.3% | LOX IMVI melanoma -79.4%
inactive: HCT-15 colon 97.9% | HT29 colon 103% | SNB-75 CNS 85.2% | SNB-19 CNS 39.4% | PC-3 prostate 93.6% | SK-MEL-2 melanoma 100% | UO-31 renal 89.1% | TK-10 renal 102% | ACHN renal 98.9% | CAKI-1 renal 82.8% | A498 renal 101% | CCRF-CEM leukemia 94.2% | MOLT-4 leukemia 84.4%

C=C1C(=O)O[C@H]2[C@H]1CC/C(COC(=O)NCc1ccc(OC)c(OC)c1)=C\CC[C@@]1(C)O[C@@H]21
active: ACHN renal 6.25% | CCRF-CEM leukemia -7.86%
inactive: HCT-15 colon 50.7% | HT29 colon 28.8% | SNB-75 CNS 58.7% | SNB-19 CNS 87.2% | U251 CNS 86.5% | PC-3 prostate 78.4% | LOX IMVI melanoma 69.4% | SK-MEL-2 melanoma 85.1% | EKVX NSCLC 65.9% | UO-31 renal 56.7% | TK-10 renal 50.9% | CAKI-1 renal 32.9% | A498 renal 86.9% | MOLT-4 leukemia 39.4%
